Assay outcomes from PubChem.
Only some compounds are listed: those with a hit (about 11% of all), similar ones and a draw of the others.
G9a inh: blocks human histone lysine methyltransferase G9a | G9a H3K9 monomethylation, AlphaScreen, 2 h | Potency, µM (doses to about 102 µM), for inactives: at the top dose activity, negative = inhibition, actives largely listed as inhibitors | 350,000 compounds, 8.8% hits | AID 504332; also: potency is read from the fitted curve at half-maximal effect; nearly all actives have a fitted effect of over 75% in size
Target sequence (Q96KQ7 913-1193 limits assumed): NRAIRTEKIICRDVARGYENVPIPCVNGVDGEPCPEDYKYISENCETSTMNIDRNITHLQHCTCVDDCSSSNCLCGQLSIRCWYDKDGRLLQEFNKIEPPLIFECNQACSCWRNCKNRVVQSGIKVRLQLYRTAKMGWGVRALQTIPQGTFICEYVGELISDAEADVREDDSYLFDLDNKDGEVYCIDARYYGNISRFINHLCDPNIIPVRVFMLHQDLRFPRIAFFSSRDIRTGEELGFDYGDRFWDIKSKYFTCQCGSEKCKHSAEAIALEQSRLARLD
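G9a (20 nM) preincubated 15 min RT with compounds, then 500 nM biotinylated H3K9 peptide and 20 uM SAM added; 2 h RT reaction. Monomethyl-H3K9 product detected by AlphaScreen with anti-H3K9me1 antibody, streptavidin donor and anti-rabbit IgG acceptor beads.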
Tau FP inhib: tau fibrillization inhibition (FP); Potency, µM (highest dose often 57.7 µM), without a hit: at the highest dose activity, negative = inhibition, most hits filed as inhibitors; AID 1468; K18 P301L tau heparin fibrillization, Alexa594 FP, 6 h; 280,000 compounds, 0.39% hits; P10636; also: potency is read from the fitted curve at half-maximal effect; nearly all actives have a fitted effect of over 55% in size
Target sequence (P10636 561-689 P618L limits assumed): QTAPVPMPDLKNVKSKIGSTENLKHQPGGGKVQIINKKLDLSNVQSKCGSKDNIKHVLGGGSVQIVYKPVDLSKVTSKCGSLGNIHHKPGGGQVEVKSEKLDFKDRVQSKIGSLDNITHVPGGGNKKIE
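K18 P301L tau (15 uM unlabeled/0.24 uM Alexa 594-labeled, final) + compound + heparin 20 uM final; 100 mM NaOAc pH 7; 6 hr 37 C; ThT 30 uM final added, 1 hr RT; FP ex 555/em 632 nm.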
Tau fibril ThT: inhibitors of human tau fibril formation, thioflavin T binding | 270,000 compounds, 2.1% hits | P10636 | recombinant tau K18 P301L, heparin-induced fibrillization, ThT fluorescence | AID 1460 | Potency, µM (top dose mostly 57.4 µM), for inactives: top-dose activity, negative = inhibition, most hits filed as inhibitors; also: potency is read from the fitted curve at half-maximal effect; nearly all actives have a fitted effect of over 55% in size
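Recombinant human tau K18 fragment […] carrying P301L, 15 uM unlabeled plus 0.24 uM Alexa 594-labeled, was fibrillized with 20 uM heparin in 100 mM sodium acetate pH 7 for 6 hr at 37 C; 30 uM ThT fluorescence read after 1 hr.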
Sfp PPTase inh: Sfp phosphopantetheinyl transferase inhibition. 310,000 compounds, 3.5% hits. Potency, µM, for the others: largest response in the series, negative = inhibition, actives largely listed as inhibitors. Biochemical Sfp PPTase activity, qHTS;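 also: the enzyme is Sfp with the accession as filed and its product quenches rhodamine fluorescence; potency is read from the fitted curve at half-maximal effect; 0% = enzyme reaction without inhibitor and -100% = no enzyme wells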
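With Hepes-Na pH 7.6 buffer containing 10 mM MgCl2, Sfp (15 nM) modified BHQ-2-YbbR (12.5 uM) using rhodamine-CoA (5 uM). Two reads 30 minutes apart at 525/598 nm yielded each well's rate.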
Coupling enz: counter-screen for Giardia aldolase inhibitors: coupling enzyme system | 290,000 compounds, 0.67% hits | coupling enzyme system counterscreen, AmpLite Red fluorescence | activity change, negative = inhibition, % at 58.2 µM, hits read low; in the data active = activity change below about -30%
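Final compound at 57.5 uM, incubated 10 min at RT with coupling enzyme reagent (glyceraldehyde-3-phosphate), then 20 min with substrate and AmpLite Red detection. Fluorescence read at 525/598 nm; tests interference with the coupling assay, not aldolase inhibition.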
Tau fluor cs: counter-screen for tau fibril formation inhibitors | tau K18 P301L Alexa594 fluorescence, heparin fibrillization | Potency, µM (doses to about 57.7 µM), for inactives: at the top dose activity change, negative = decrease | 280,000 compounds, 0.93% hits | AID 1463; also: potency is read from the fitted curve at half-maximal effect; nearly all actives have a fitted effect of over 55% in size
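Human tau K18 P301L (15 uM unlabeled, 0.24 uM Alexa 594-labeled) in 100 mM sodium acetate pH 7 with 20 uM heparin, 6 hr at 37 C. ThT 30 uM added, 1 hr ambient; Alexa 594 FP and total fluorescence read at 555/632 nm.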
* hit, by the source's call; ? = inconclusive; / = no result given; [ ] = remark or other dose. Unless noted, calls follow the shape of the dose curve; as a rule, active = well fitted curve in the direction sought with a large enough effect; inconclusive = small, poorly fitted or top-dose-only effect, or another doubt; inactive = no such curve, though single readings can be large; an effect the other way counts as inactive or inconclusive. Unless noted, % is scaled to controls: 0 for no effect and ±100 for the full control effect.

SMILES	G9a inh	Tau FP inhib	Tau fibril ThT	Sfp PPTase inh	Coupling enz	Tau fluor cs
Cc1cc(NC(=O)C(C)SCC(=O)Nc2nc3c(F)cc(F)cc3s2)no1 (stereo unspecified)	17%[12.7 µM]	/	/	/	/	/
O=S(=O)(NCc1cccnc1)c1cccc2nsnc12	32µM*	1%	-9%	9%	0	-11%
O=S(=O)(Nn1c(O)c(C=C2N=c3ccccc3=N2)sc1=S)c1ccccc1	?	0%	11µM*	8%	3	?
CN1CCc2c(sc3c2c(=O)n(-c2ccccc2)c2n[nH]c(=S)n32)C1	5µM*	-5%	-13%	40µM*	0	-1%
CC(=O)Oc1ccc(OC(C)=O)c(SCCCCCN2CCOCC2)c1	27%[0.501 µM]	-5%	-24%	79µM*	-15	-8%
O=C(NC(=S)Nc1cccc2c(O)cccc12)c1ccco1	/	/	/	50µM*	-4	/
CCOC(=O)c1cc(S(=O)(=O)N2CCN(c3cc(C)ccc3C)CC2)[nH]n1	4µM*	-5%	-9%	/	/	-9%
O=C(c1cc(-c2ccncc2)nc2ccccc12)N1CCOCC1	-41%	/	/	/	/	/
CCOc1ccc(OC(=O)c2cn(-c3cccc(OC)c3)c(=O)c3ccccc23)cc1	1%[59 µM]	-3%	-4%	/	/	-14%
CCOC(=O)c1ccccc1NC1CC(=O)N(c2ccccc2C)C1=O (stereo unspecified)	?	-3%	-11%	79µM*	1	-2%
COc1ccc(/C=C/C(=O)c2ccc[nH]2)c(OC)c1OC	9%[59 µM]	4%	-18%	7%	0	-7%
Cc1ccc(-c2nc3c4cnn(-c5cc(Cl)ccc5Cl)c4ncn3n2)cc1	-40%[59 µM]	-12%	-13%	/	/	-14%
CC(=O)c1ccc(N2C(=O)N(Cc3ccccc3C#N)c3ccccc3S2(=O)=O)cc1	6%[59 µM]	0%	9%	/	/	-14%
COC(=O)c1ccccc1CSc1nsc(/C=C/N(C)C)c1C#N	0%[2.33 µM]	/	/	16µM*	-6	/
Cc1ccc(-c2nc(N=Nc3ccc(O)cc3)n[nH]2)cc1	50µM*	-2%	2.5µM*	5%	-8	-27%
COc1ccc(-c2c[n+]3c4n2CCCCC4=C(c2ccc(Br)cc2)C3)cc1	8.9µM*	0%	?	45µM*	-2	-14%
CCCCCCN1C=C/C(=C\C=C(C#N)C#N)c2ccccc21	7.1µM*	-19%	?	5%	-5	-10%
Cn1c(C(=O)N2CCN(c3ncccn3)CC2)cc2c(=O)n(C)c3ccccc3c21	45µM*	-1%	-10%	40µM*	-45*	-3%
CC(C)c1nnc(NC(=O)c2nc(S(=O)(=O)Cc3ccc(F)cc3)ncc2Cl)s1	8.9µM*	/	/	-26%	/	/
Cc1ccc(-c2ocnc2C(=O)Nc2ccccc2NC(=O)c2ccccn2)cc1	8%	/	/	?	1	/
CCOC(=O)N1CCC(N2CCCC(C(=O)c3cccc(OC(C)C)c3)C2)CC1 (stereo unspecified)	/	4%	-17%	-4%	-2	-21%
Cc1ccc(OCCCC(=O)Nc2cc(Cl)ccc2-n2cncn2)cc1	-1%[2.33 µM]	/	/	/	/	/
Cn1cccc1/C=C1\SC(=O)N(CC(=O)Nc2ccc(Cl)cc2)C1=O	16%	-9%	?	-10%	-1	?
O=C(Nc1sc2c(c1C(=O)Nc1cccc(Cl)c1)CCCC2)c1cccs1	1.6µM*	?	11µM*	/	/	-17%
CSCC[C@H](NC(=O)c1ccc2ccccc2c1)C(=O)N1CCC2(CC1)NCCc1[nH]cnc12	45µM*	/	/	-20%	/	/
Cc1cc(C(=O)NCc2ccccc2)c(=O)[nH]c1C	-8%[59 µM]	5%	-6%	17%	1	1%
Cc1ccc(C(=O)C(C)OC(=O)CN2C(=O)NC3(CCCC3)C2=O)cc1C (stereo unspecified)	-18%	/	/	/	/	/
